In PubChem BioAssay (NCATS):
Results filed as inconclusive are left out. The source made the active and inactive calls. Unless noted, the call rests on the fitted dose curve; in most records, active means well fitted curve in the direction sought with a large enough effect; inconclusive means small, poorly fitted or top-dose-only effect, or another doubt; inactive means no such curve, though single readings can be large; an effect the other way counts as inactive or inconclusive.

Assay: qHTS assay for small molecule agonists of the antioxidant response element (ARE) signaling pathway measured by Nrf2-dependant transcriptional activity - cell viability counter screen (AID 720653; active means well fitted curve in the direction sought with a large enough effect in the repeat runs; an effect the other way counts as inactive or inconclusive)
Details: ARE-bla HepG2 viability, CellTiter-Glo ATP luminescence, 16 h; max response: active compounds read low
How it was run: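 ARE-bla HepG2 cells (2,000/well) rested 5 hrs at 37C/5% CO2, then exposed to compounds in DMSO for 16 hrs. Viability was read in the same wells as intracellular ATP by luminescence, 30 min at room temperature after reagent addition.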
On the % scale 0 is the no-effect control and ±100 the full control effect.

Structure (SMILES) | max response
CCOP(=O)(OCC)Oc1nc(Cl)c(Cl)cc1Cl | 6.34% (inactive)
ClC1=C(Cl)[C@]2(Cl)[C@H]3[C@H]([C@@H]4C=C[C@H]3C4)[C@]1(Cl)C2(Cl)Cl | -24.6% (inactive)
CC1(C)CCC(Cc2ccc(Cl)cc2)C1(O)Cn1cncn1 (stereo unspecified) | -10.5% (inactive)
CC(C)NC(=O)N1CC(=O)N(c2cc(Cl)cc(Cl)c2)C1=O | 1.07% (inactive)
[CH3][Sn]([CH3])([Cl])[Cl] | 3.28% (inactive)

Assay: qHTS assay for cell viability of HEK293 cells (AID 743288); further: nearly all actives have a fitted effect of over 50% in size; further: potency means the concentration at half of the fitted maximal effect
Details: ATP luminescence (CellTiter-Glo), 18 h; max response: active compounds read low
How it was run: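 Readout is luciferase-coupled ATP content (CellTiter-Glo luminescence, 30 min room temperature) as a measure of metabolically competent cells. Parental HEK293 cells were plated 5 h or more before compound addition, then treated 18 h at 37 C.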

Structure (SMILES) | max response | Potency
CCOP(=O)(OCC)Oc1nc(Cl)c(Cl)cc1Cl | -13.2% (inactive) | 
CON=C(C(=O)OC)c1ccccc1CO/N=C(\C)c1cccc(C(F)(F)F)c1 | -22.9% (inactive) | 
CC1(C)CCC(Cc2ccc(Cl)cc2)C1(O)Cn1cncn1 (stereo unspecified) | -17.8% (inactive) | 
CC(C)NC(=O)N1CC(=O)N(c2cc(Cl)cc(Cl)c2)C1=O | -6.95% (inactive) | 
CCOCn1c(-c2ccc(Cl)cc2)c(C#N)c(Br)c1C(F)(F)F |  | 7.94 µM (active)
[CH3][Sn]([CH3])([Cl])[Cl] | -9.37% (inactive) | 
